# Test results taken from ChEMBL document CHEMBL1961873, “Compounds: GSK PKIS; Assays: Nanosyn kinase panel” (2012).
# Target: Tyrosine-protein kinase JAK2 (Homo sapiens) (UniProt O60674)
# Conditions: at 0.1 µM
# Sequence of Tyrosine-protein kinase JAK2 (Homo sapiens) (O60674 whole entry): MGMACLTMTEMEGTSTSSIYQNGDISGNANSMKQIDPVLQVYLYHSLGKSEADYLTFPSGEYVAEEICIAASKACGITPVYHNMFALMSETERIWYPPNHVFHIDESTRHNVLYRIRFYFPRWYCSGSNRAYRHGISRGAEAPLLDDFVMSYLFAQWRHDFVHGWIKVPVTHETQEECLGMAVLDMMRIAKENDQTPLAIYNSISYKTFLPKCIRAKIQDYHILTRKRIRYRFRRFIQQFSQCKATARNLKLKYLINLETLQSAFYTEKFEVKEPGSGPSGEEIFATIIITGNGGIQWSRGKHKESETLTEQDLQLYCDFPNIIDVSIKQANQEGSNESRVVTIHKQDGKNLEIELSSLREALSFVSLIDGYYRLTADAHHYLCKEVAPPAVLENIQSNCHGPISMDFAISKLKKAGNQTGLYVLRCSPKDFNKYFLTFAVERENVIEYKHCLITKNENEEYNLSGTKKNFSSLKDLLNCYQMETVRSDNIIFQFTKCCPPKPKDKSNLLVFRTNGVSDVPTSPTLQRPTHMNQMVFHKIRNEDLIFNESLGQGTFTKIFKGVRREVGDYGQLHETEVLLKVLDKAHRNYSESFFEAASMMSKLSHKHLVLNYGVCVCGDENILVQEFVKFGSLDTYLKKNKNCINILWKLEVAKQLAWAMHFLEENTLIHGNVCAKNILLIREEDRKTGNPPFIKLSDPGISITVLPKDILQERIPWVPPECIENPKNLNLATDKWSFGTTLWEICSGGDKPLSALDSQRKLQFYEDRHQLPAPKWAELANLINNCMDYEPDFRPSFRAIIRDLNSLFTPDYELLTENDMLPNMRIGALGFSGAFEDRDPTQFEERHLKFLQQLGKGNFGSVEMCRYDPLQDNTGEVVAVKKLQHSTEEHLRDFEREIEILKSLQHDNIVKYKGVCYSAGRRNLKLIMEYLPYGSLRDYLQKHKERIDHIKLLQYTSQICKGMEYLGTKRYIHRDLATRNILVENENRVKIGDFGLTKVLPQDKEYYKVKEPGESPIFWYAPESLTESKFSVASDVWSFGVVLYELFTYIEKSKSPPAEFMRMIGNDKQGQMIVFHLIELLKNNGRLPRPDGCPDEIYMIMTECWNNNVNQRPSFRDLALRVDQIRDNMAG
row,SMILES,inhibition [%]
1,COc1ccc(CNC(=O)c2ccc(-c3cc(-c4nnc(C)o4)ccc3C)cc2)cc1,1.15
2,Fc1ccc(-c2cc(-c3c[nH]nc3-c3ccccn3)ccn2)cc1,1
3,CS(=O)(=O)CCNCc1ccc(-c2ccc3ncnc(Nc4ccc(OCc5ccccc5)c(C(F)(F)F)c4)c3c2)o1,1.86
4,COc1ccc2c(-c3ccnc(Nc4cccc(OC(F)(F)F)c4)n3)cnn2n1,1.65
5,c1ccc(-c2nc3n(c2-c2ccc4c(c2)OCO4)CCC3)nc1,1.27
6,COc1ccc(-c2cc(-c3c[nH]nc3-c3ccccn3)ccn2)cc1,1.59
7,COc1ccc(-c2cc3c(N)ncnc3o2)cc1,-0.86
8,FC(F)(F)c1cccc(-c2nn3ncccc3c2-c2ccnc(Nc3ccc4c(c3)OCCO4)n2)c1,0.96
9,N#Cc1c(NC(=O)CN2CCOCC2)sc2c1CCCC2,2.3
10,COC(=O)Nc1nc2ccc(Oc3ccc(NC(=O)Nc4cccc(Cl)c4)cc3)cc2[nH]1,0.38
11,CN1CCC(n2cnc(-c3ccc(F)cc3)c2-c2ccnc(Nc3ccccc3)n2)CC1,0.27
12,Clc1ccc(-c2nn3ncccc3c2-c2ccnc(Nc3ccccc3)n2)cc1,1.44
13,COc1ccc(-c2nn3ncccc3c2-c2ccnc(Nc3ccc4c(c3)OCCO4)n2)cc1,-0.19
14,Nc1nc(-c2ccc(F)cc2)c(-c2ccc3ncccc3n2)s1,2.05
15,COc1ccc2[nH]c3c4[nH]c5ccc(OC)cc5c4c4c(c3c2c1)C(=O)NC4=O,-0.61
16,Cc1ccc(O)cc1Nc1ccnc2cc(-c3ccccn3)ccc12,2.62
17,NS(=O)(=O)c1ccc(N/N=C2\C(=O)Nc3ccc4ncccc4c32)cc1,1.52

row,SMILES,inhibition [%]
1,CCN1CCC(CC(=O)Nc2n[nH]c3nnc(-c4cccc(F)c4F)cc23)CC1,0.88
2,COc1cccc(-c2c[nH]c3c(N/N=C/c4ccncc4)ncnc23)c1,1.76
3,NC(=O)c1sc(-n2cnc3ccc(C(F)(F)F)cc32)cc1OCc1ccccc1Br,1.84
4,CC(C)COC(=O)c1ccc2c(c1)/C(=C/Nc1ccc(S(N)(=O)=O)cc1)C(=O)N2,-0.31
5,CCn1c(-c2nonc2N)nc2cnc(Oc3cccc(NC(=O)c4ccc(N(C)C)cc4)c3)cc21,0.7
6,Fc1cccc(COc2ccc(Nc3ncnc4sc(-c5ccco5)cc34)cc2Cl)c1,1.34
7,CC(=O)NCc1cccc(C#Cc2cncnc2Nc2ccc(OCc3cccc(F)c3)c(Cl)c2)c1,-0.2
8,CS(=O)(=O)CCNCc1coc(-c2ccc3ncnc(Nc4ccc(OCc5ccccc5)cc4)c3c2)c1,1.12
9,Cc1ccc2c(-c3ccnc(Nc4ccccc4)n3)c(-c3ccc(F)cc3)nn2n1,1.55
10,O=S(=O)(CCNCc1ccc(-c2ccc3ncnc(Nc4ccc(OCc5cccc(F)c5)c(Cl)c4)c3c2)o1)c1ccccc1,1.04
11,CCNC(=O)O[C@H]1CN[C@H](C#Cc2cc3ncnc(Nc4ccc(OCc5cccc(F)c5)c(Cl)c4)c3s2)C1,3.47
12,c1ccc(COc2ccc(Nc3ncnc4ccc(-c5ccco5)cc34)cc2)cc1,0.1
13,COC(=O)c1sc(-n2cnc3cc(OC)c(OC)cc32)cc1OCc1ccccc1C(F)(F)F,0.91
14,Cc1cccc2c1NC(=O)/C2=N\Nc1ccc(S(N)(=O)=O)cc1,2.04
15,CC(=O)Nc1cccc(C#Cc2cncnc2Nc2ccc(OCc3cccc(F)c3)c(Cl)c2)c1,4.37
16,CCn1c(-c2nonc2N)nc2ccccc21,1.96

# Target: Tyrosine-protein kinase JAK2 (Homo sapiens) (UniProt O60674)
# Conditions: at 1 µM
row,SMILES,inhibition [%]
1,COc1ccc(CNC(=O)c2ccc(-c3cc(-c4nnc(C)o4)ccc3C)cc2)cc1,1.48
2,Fc1ccc(-c2cc(-c3c[nH]nc3-c3ccccn3)ccn2)cc1,0.86
3,CS(=O)(=O)CCNCc1ccc(-c2ccc3ncnc(Nc4ccc(OCc5ccccc5)c(C(F)(F)F)c4)c3c2)o1,-0.24
4,COc1ccc2c(-c3ccnc(Nc4cccc(OC(F)(F)F)c4)n3)cnn2n1,10.9
5,c1ccc(-c2nc3n(c2-c2ccc4c(c2)OCO4)CCC3)nc1,-1.02
6,COc1ccc(-c2cc(-c3c[nH]nc3-c3ccccn3)ccn2)cc1,4.19
7,COc1ccc(-c2cc3c(N)ncnc3o2)cc1,3.1
8,FC(F)(F)c1cccc(-c2nn3ncccc3c2-c2ccnc(Nc3ccc4c(c3)OCCO4)n2)c1,1.37
9,N#Cc1c(NC(=O)CN2CCOCC2)sc2c1CCCC2,3.35
10,COC(=O)Nc1nc2ccc(Oc3ccc(NC(=O)Nc4cccc(Cl)c4)cc3)cc2[nH]1,-0.26
11,CN1CCC(n2cnc(-c3ccc(F)cc3)c2-c2ccnc(Nc3ccccc3)n2)CC1,0.26
12,Clc1ccc(-c2nn3ncccc3c2-c2ccnc(Nc3ccccc3)n2)cc1,0.88
13,COc1ccc(-c2nn3ncccc3c2-c2ccnc(Nc3ccc4c(c3)OCCO4)n2)cc1,-0.78
14,Nc1nc(-c2ccc(F)cc2)c(-c2ccc3ncccc3n2)s1,4.07
15,COc1ccc2[nH]c3c4[nH]c5ccc(OC)cc5c4c4c(c3c2c1)C(=O)NC4=O,-1.31
16,Cc1ccc(O)cc1Nc1ccnc2cc(-c3ccccn3)ccc12,3.62
17,NS(=O)(=O)c1ccc(N/N=C2\C(=O)Nc3ccc4ncccc4c32)cc1,22.4

row,SMILES,inhibition [%]
1,CCN1CCC(CC(=O)Nc2n[nH]c3nnc(-c4cccc(F)c4F)cc23)CC1,0.1
2,COc1cccc(-c2c[nH]c3c(N/N=C/c4ccncc4)ncnc23)c1,15.1
3,NC(=O)c1sc(-n2cnc3ccc(C(F)(F)F)cc32)cc1OCc1ccccc1Br,3.26
4,CC(C)COC(=O)c1ccc2c(c1)/C(=C/Nc1ccc(S(N)(=O)=O)cc1)C(=O)N2,12.3
5,CCn1c(-c2nonc2N)nc2cnc(Oc3cccc(NC(=O)c4ccc(N(C)C)cc4)c3)cc21,0.27
6,Fc1cccc(COc2ccc(Nc3ncnc4sc(-c5ccco5)cc34)cc2Cl)c1,1.22
7,CC(=O)NCc1cccc(C#Cc2cncnc2Nc2ccc(OCc3cccc(F)c3)c(Cl)c2)c1,-3
8,CS(=O)(=O)CCNCc1coc(-c2ccc3ncnc(Nc4ccc(OCc5ccccc5)cc4)c3c2)c1,1.93
9,Cc1ccc2c(-c3ccnc(Nc4ccccc4)n3)c(-c3ccc(F)cc3)nn2n1,2.93
10,O=S(=O)(CCNCc1ccc(-c2ccc3ncnc(Nc4ccc(OCc5cccc(F)c5)c(Cl)c4)c3c2)o1)c1ccccc1,1.11
11,CCNC(=O)O[C@H]1CN[C@H](C#Cc2cc3ncnc(Nc4ccc(OCc5cccc(F)c5)c(Cl)c4)c3s2)C1,2.64
12,c1ccc(COc2ccc(Nc3ncnc4ccc(-c5ccco5)cc34)cc2)cc1,-0.74
13,COC(=O)c1sc(-n2cnc3cc(OC)c(OC)cc32)cc1OCc1ccccc1C(F)(F)F,5.28
14,Cc1cccc2c1NC(=O)/C2=N\Nc1ccc(S(N)(=O)=O)cc1,4
15,CC(=O)Nc1cccc(C#Cc2cncnc2Nc2ccc(OCc3cccc(F)c3)c(Cl)c2)c1,6.59
16,CCn1c(-c2nonc2N)nc2ccccc21,1.39
